# Screening data: PubChem BioAssay, National Center for Advancing Translational Sciences (NCATS)
# Only some compounds are listed: those with a hit (about 15% of all), similar ones and a draw of the others.
# HCV inh = blocks hepatitis C virus. Potency, µM (titrated, usually from 41.8 µM), actives largely listed as inhibitors. actives 3.4% (n = 340,000). Huh7.5.1 HCVcc-Cre infection, luciferase reporter, 44 h
#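 HCVcc-Cre virus at an moi near 0.5 was added right after compound to cells cultured 4 h from seeding (1,000 cells/well). Luciferase activity was determined 44 h later, 15 min after substrate addition at RT.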
# HCMV inh = human cytomegalovirus inhibition | HFF cells, HCMV-luciferase reporter, 72 h; hits give low values | activity change, negative = inhibition, % at 57.5 µM | actives 4.5% (n = 410,000) | AID 1259415; in the data active means activity change below about -60%; inconclusive means no clear call, values can overlap the other calls; inactive means above about -39%
#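 Luciferase read-out from HCMV-luciferase-infected HFFs (MOI 1 PFU/cell) 72 h post infection at 37C; compounds added after 16 h cell attachment; activity normalized between buffer-only basal and Salinomycin (10uM) inhibitor controls.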
# SARS PLpro yeast = SARS-CoV PLP inhibition in yeast | S. cerevisiae expressing SARS-CoV PLpro, growth rescue | Potency, µM (highest dose often 32.9 µM), hits mostly activators | actives 0.19% (n = 330,000); calls by dose curve; further: nearly all actives have a fitted effect of over 55% in size
# Sm TGR inh = S. mansoni TGR enzyme inhibition; Q962Y6; purified TGR, DTNB reduction, TNB absorbance 405 nm; Potency, µM (series often up to 114 µM), actives largely listed as inhibitors; actives 3% (n = 360,000); further: nearly all actives have a fitted effect of over 60% in size
#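 First, TGR (20 nM dispensed) and NADPH were mixed with compound. Second, a 15 min room-temperature incubation followed. Third, further NADPH and then DTNB were added to start the reaction. Finally, TNB absorbance was monitored kinetically.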
# Pf growth 96h = P. falciparum growth inhibition at 96 hour, primary screen for plastid delayed-death inhibitors. P. falciparum luciferase reporter growth, 96 h. Potency, µM (series often up to 28.7 µM), usual class: inhibitors. actives 6.9% (n = 320,000)
#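 Luminescence readout: decreased luciferase signal marks inhibited growth of reporter-expressing P. falciparum in infected red cells (2% hematocrit, 0.05% parasitemia final), exposed to compound two generations (96 h, 37 C, 5% CO2).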
# Pf growth 48h = P. falciparum growth inhibition at 48 hours (one generation); Potency, µM (series often up to 28.7 µM), hits mostly inhibitors; actives 5.9% (n = 310,000); P. falciparum luciferase growth in erythrocytes, 48 h
#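 First compound was added to culture medium, then infected red cells at 0.1% parasitemia and 2% hematocrit (final). After incubation at 37 C under 5% CO2, luciferase detection reagent was dispensed and light output recorded.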
# Numbers stand for hits; . = inactive; ? = inconclusive; / = no result shown; [ ] = remark or other dose. Unless noted, the call rests on the fitted dose curve; in most records, active means well fitted curve in the direction sought with a large enough effect; inconclusive means small, poorly fitted or top-dose-only effect, or another doubt; inactive means no such curve, though single readings can be large; an effect the other way counts as inactive or inconclusive.
SMILES,HCV inh,HCMV inh,SARS PLpro yeast,Sm TGR inh,Pf growth 96h,Pf growth 48h
O=C1CCC([N+](=O)[O-])C(c2ccc(-c3ccccc3)cc2)N1 (stereo not given),.,.,/,/,/,/
O=C1C[C@@H]2c3c(cccc3CN1Cc1ccccc1Br)C[C@@H](O)[C@H]2O,.,.,/,/,/,/
Cn1cc(CN2CCCC(CO)(Cc3ccccc3)C2)c2ccccc21 (stereo not given),?,?,.,.,.,11.7µM
CCC(=O)N1c2nc(C(C)C)nn2C2(CCCCC2)[C@@H]2CCCC[C@@H]21,/,.,/,.,/,/
CC(C)(C)c1ccc(C(=O)NC(=S)N2CCOCC2)cc1,.,.,.,.,2.6µM,.
CC(=O)C1=C(O)C(=O)N(CCN2CCOCC2)C1c1ccccc1 (stereo not given),.,.,.,32µM,.,.
CCOC(=O)c1cnc(SC)nc1Nc1cccc(F)c1,?,.,.,.,.,.
Cc1onc(-c2c(F)cccc2Cl)c1C(=O)Nc1ccccc1N1CCOCC1,.,.,.,.,2.6µM,1.9µM
CCOC(=O)N1CCc2c(sc3c2c(=O)n(Cc2ccccc2)c(=O)n3CC(=O)Nc2ccc(F)cc2)C1,/,.,/,.,/,/
CC(=O)Nc1ccc(CN(C)CC2CCCN(CCc3cccc(C(F)(F)F)c3)C2)cc1 (stereo not given),1.4µM,.,.,.,?,4.1µM
CCOC(=O)[C@@H]1[C@H]2COc3ccccc3[C@H]2N2C(=O)N(c3ccc(C(F)(F)F)cc3)C(=O)[C@]12C,.,.,.,.,5.22µM,10.4µM
O=C(CNCc1ccc(Cl)cc1)Nc1cc(S(=O)(=O)N2CCCC2)ccc1Cl,7.94µM,.,/,/,/,/
CCOC(=O)N1CCC(N2CCN(Cc3ccc(C)o3)C(CCO)C2)CC1 (stereo not given),.,.,.,.,.,.
CCCCCCCNC(=O)C1(CC2CC(c3ccccc3)=NO2)CCNCC1 (stereo not given),10µM,.,.,?,?,12µM
C=C1CCN([C@@H](CC(C)C)C(=O)Nc2nc3ccc(Cl)cc3s2)S(=O)(=O)c2ccccc21,/,.,/,/,/,/
CCCCCN1C(=O)c2cc(OC)ccc2[C@@]2(C(=O)OCC)Cc3cc(OC)ccc3[C@@H]12,/,-105,/,/,/,/
Cc1ccc(C(=O)Nc2c(C(=O)Nc3ccc(C)c(C)c3)sc3nc(C)cc(C)c23)cc1,/,-106.9,/,.,/,/
N=c1c(C(=O)NCC2CCCO2)cc2c(=O)n3ccccc3nc2n1C1CCCCC1 (stereo not given),.,.,.,.,2.6µM,.
COC(=O)c1cc2cc(Cl)ccc2nc1SC,?,.,.,.,.,.
Cc1ccccc1-c1noc(-c2cccnc2N2CCN(c3ccccc3)CC2)n1,/,.,/,.,/,/
Cc1cc(C)c(NC(=O)CSc2nncn2-c2cccnc2)c(C)c1,.,.,.,.,11.7µM,.
CN1CC(=O)NC1=NC(=O)c1ccc(Cl)c(S(=O)(=O)N2CCCCCC2)c1,.,.,.,.,8.3µM,?
O=C(CNC(=O)c1ccc2ccccc2c1)NCc1ccccc1F,.,/,.,.,?,.
CCOc1cc(C(c2c(C)[nH][nH]c2=O)c2c(C)[nH][nH]c2=O)ccc1OS(=O)(=O)c1ccc(C)cc1,.,.,.,.,/,15µM
COc1ccc(-n2nc3c(N4CCC(C(=O)NCCc5ccccc5)CC4)nnc(C)c3c2C)cc1,/,.,/,.,/,/
SMILES,HCV inh,HCMV inh,SARS PLpro yeast,Sm TGR inh,Pf growth 96h,Pf growth 48h
Fc1cccc(Nc2nc(-c3ccncc3)nc3ccccc23)c1,?,.,.,.,4.15µM,9.28µM
O=C(Nc1cccc(Cl)c1)N1CCSc2ccccc21,/,?,/,.,/,/
Cc1cccc(Nc2nc(N)c([N+](=O)[O-])c(NCc3ccccc3)n2)c1,?,-94,.,.,?,?
CCOC(=O)c1cc2c(=O)n3ccccc3nc2n(Cc2ccco2)c1=NC(=O)c1c(F)cccc1Cl,/,.,/,4µM,/,/
COc1cccc(-c2cc(C(F)(F)F)n3nc(C)c(-c4ccccc4)c3n2)c1,/,.,/,.,/,/
Cc1ccc(C)n1C1C(=O)N(Cc2ccc(C(F)(F)F)cc2)c2ccc(OC(F)(F)F)cc21 (stereo not given),/,.,/,/,/,/
Cc1ccc(N2C(=O)CSC23C(=O)Nc2ccccc23)cc1F (stereo not given),/,.,/,.,/,/
Cc1ccc(CNC(=O)COc2ccc(C(=O)c3ccc(F)cc3)cc2)cc1,.,-74.8,.,.,?,.
CCCCCCSc1ccc([C@H]2N[C@@](Cc3ccccc3)(C(=O)OC)[C@H]3C(=O)N(CC)C(=O)[C@@H]23)cc1,.,.,.,.,0.47µM,0.83µM
Cc1ccc(NC(=O)CSC(C)C(=O)OCc2cc(=O)oc3cc(O)ccc23)cc1 (stereo not given),/,.,/,/,/,/
COc1ccc2c(c1OC)C(=O)NC(C)=C(C(=O)OC(C)(C)C)C2O (stereo not given),.,.,.,.,/,.
CC(C)(C)c1ccc(O)c(N=Cc2cc(Br)ccc2O)c1,.,.,.,.,.,10.4µM
Cn1c(SCC(=O)N2CCN(S(=O)(=O)c3ccccc3)CC2)nc2ccccc21,.,.,.,.,?,?
CC(C)(C)c1cc(CCC(=O)NCc2ccccn2)cc(C(C)(C)C)c1O,/,.,.,.,12µM,?
Cc1nc2c(-c3ccccc3)c(C)nn2c(C)c1CCC(=O)NC(C)CCc1ccco1 (stereo not given),.,.,.,.,10µM,/
CC(C)C[C@@]12C(=O)N(c3cccc(F)c3)C(=O)N1[C@H](c1ccc(F)cc1)[C@@H]1C(=O)N(C3CCCCC3)C(=O)[C@@H]12,.,.,.,.,?,10µM
O=C(NNC(=S)Nc1cccc(C(F)(F)F)c1)c1ccncc1,/,.,/,/,/,/
O=C(Nc1cccc(Cl)c1)OC1CCCCc2cccnc21 (stereo not given),.,.,.,.,.,3.7µM
O=C(CCSc1ccc(Cl)cc1)NC1CCCC1,.,.,.,.,5.9µM,.
O=C(Nc1ccccc1Cl)N1CCSc2ccccc21,.,.,.,.,.,1.5µM
Cc1ccc2cc(CN(C(=O)c3ccncc3)C(C)C)c(=O)[nH]c2c1,.,.,.,.,8.3µM,?
O=[N+]([O-])c1ccc(NCc2ccccc2N2CCC(CO)CC2)nc1,.,.,.,.,.,.[0.00184 µM]
O=C(/C=C/c1ccccc1)Nc1nc(-c2cccs2)ns1,/,.,/,.,/,/
CCCOc1ccc(C2c3c(oc4ccccc4c3=O)C(=O)N2CCN(CC)CC)cc1OC (stereo not given),.,.,.,.,?,1.47µM
O=C(Cc1ncc(C(F)(F)F)cc1Cl)NCc1ccco1,.,?,.,.,.,.
COc1ccc(C(=O)NC2=NCCS2)cc1S(=O)(=O)N1CCCCC1C (stereo not given),.,.,.,.,?,?
O=C1C=C(c2ccc3[nH]ccc3c2)C[C@@H](c2ccc(Cl)cc2)C1,?,.,.,.,4.7µM,2.6µM
